# This is part of a sample that, as a whole, favours compounds with a hit. Of some 79,000 tested, about 15% had one in any assay. A number with no mark means an inactive call. The source made the active and inactive calls. Cut-off read from the data, not from the text of the source: active = growth inhibition above about 70%; inactive = the rest.
# Columns and labels:
# [1] = NCI Yeast Anticancer Drug Screen. Data for the rad52 strain (AID 147);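 note: 0% = growth of vehicle-treated control cultures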; settings: S. cerevisiae rad52 mutant growth inhibition, active compounds read high
# Outline: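 Inhibition of yeast growth, referenced to vehicle controls, was the measured output for a strain with defective DNA damage repair.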
# [2] = NCI Yeast Anticancer Drug Screen. Data for the wt1 strain (AID 149);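 note: 0% = growth of vehicle-treated wt1 cultures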; settings: S. cerevisiae wt1 strain (SPY 50644) growth inhibition, active compounds read high
# Outline: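 Growth inhibition read against vehicle controls after compound exposure of the wt1 yeast strain.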
# [3] = NCI Yeast Anticancer Drug Screen. Data for the rad50EPP+ strain (AID 151);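 note: 0% = growth of vehicle-treated control cultures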; settings: S. cerevisiae rad50 mutant strain, active compounds read high
# Outline: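 Genetically defined yeast (rad50EPP+, DNA damage repair alteration) is grown with compound, and inhibition of growth is expressed relative to vehicle-treated controls.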
# [4] = NCI Yeast Anticancer Drug Screen. Data for the mgt1 strain (AID 153); settings: S. cerevisiae mgt1 mutant growth inhibition, active compounds read high
# Outline: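 In the mgt1 strain, test compounds were added and growth inhibition was determined relative to vehicle-treated controls.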
# [5] = NCI Yeast Anticancer Drug Screen. Data for the rad50 strain (AID 155);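 note: 0% = growth of vehicle-only cultures of the same strain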; settings: S. cerevisiae rad50 strain growth inhibition, active compounds read high
# Outline: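 Readout: growth inhibition relative to vehicle-treated cultures. Compound exposure was carried out in a genetically defined yeast strain deficient in DNA damage repair.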
# [6] = NCI Yeast Anticancer Drug Screen. Data for the mec2-1 strain (AID 157); settings: S. cerevisiae mec2-1 strain, active compounds read high
# Outline: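 Each compound was tested on mec2-1 yeast, a strain altered in DNA damage repair or cell cycle control. Growth inhibition is reported relative to vehicle.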
# [7] = NCI Yeast Anticancer Drug Screen. Data for the rad14 strain (AID 159);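 note: 0% = growth of vehicle-treated control cultures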; settings: S. cerevisiae rad14 strain growth inhibition, active compounds read high
# Outline: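 Growth inhibition vs vehicle controls; genetically altered yeast strain (DNA damage repair defect) treated with test compounds.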
# [8] = NCI Yeast Anticancer Drug Screen. Data for the sgs1 mgt1 strain (AID 161);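 note: 0% = growth of cultures given vehicle only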; settings: S. cerevisiae sgs1 mgt1 strain, active compounds read high
# Outline: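 Read-out: growth inhibition vs vehicle controls. Cells: mutant yeast strain deficient in DNA damage repair.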
# [9] = NCI Yeast Anticancer Drug Screen. Data for the CLN2oe strain (AID 163);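 note: 0% = growth of vehicle-only control cultures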; settings: S. cerevisiae CLN2oe strain, active compounds read high
# Outline: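 First, the altered yeast strain was treated with each compound; second, its growth was measured; finally, inhibition was derived by comparison with vehicle controls.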
# [10] = NCI Yeast Anticancer Drug Screen. Data for the cln2 rad14 strain (AID 165);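 note: 0% = growth equal to vehicle treated cultures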; settings: S. cerevisiae cln2 rad14 strain, active compounds read high
# Outline: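 Test compounds were added to cln2 rad14 yeast cultures; inhibition of growth was then determined by comparison with vehicle treatment.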
# [11] = NCI Yeast Anticancer Drug Screen. Data for the bub3 strain (AID 167); settings: S. cerevisiae bub3 mutant strain, active compounds read high
# Outline: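 Readout: yeast growth inhibition, expressed relative to vehicle-only wells. The test organism is a mutant strain from a panel with lesions in DNA repair or checkpoint genes.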
# [12] = NCI Yeast Anticancer Drug Screen. Data for the wt2 strain (AID 169);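 note: 0% = growth of vehicle-treated yeast cultures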; settings: S. cerevisiae wt2 strain growth inhibition, active compounds read high
# Outline: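 The panel's yeast strains carry defined changes in DNA repair or cell cycle genes. Each strain is grown with compound, and growth loss is scored relative to vehicle.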
# [13] = NCI Yeast Anticancer Drug Screen. Data for the mlh1 strain (AID 171);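 note: 0% = growth of vehicle-treated control cultures of the same strain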; settings: S. cerevisiae mlh1 strain growth inhibition, active compounds read high
# Outline: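 Inhibition values reflect reduced yeast growth in the presence of compound, referenced to vehicle controls, using a strain chosen for its alteration in DNA repair or cell cycle control.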
# [14] = NCI Yeast Anticancer Drug Screen. Data for the sgs1 strain (AID 173);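 note: 0% = growth of vehicle-only control cultures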; settings: S. cerevisiae sgs1 mutant, active compounds read high
# Outline: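 Vehicle-treated cultures served as reference for growth inhibition of a yeast strain altered in DNA damage repair or cell cycle control after compound exposure.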
# [15] = NCI Yeast Anticancer Drug Screen. Data for the mlh1 rad18 strain (AID 175); settings: S. cerevisiae mlh1 rad18 strain growth inhibition, active compounds read high
# Outline: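 Inhibition values reflect reduced growth of mutant yeast versus vehicle-treated controls following compound exposure; the mutations affect DNA damage repair.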
# [16] = NCI Yeast Anticancer Drug Screen. Data for the rad18 strain (AID 177); settings: S. cerevisiae rad18 mutant growth inhibition, active compounds read high
# Outline: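 Steps: expose repair-mutant yeast to compound; measure growth; express as inhibition relative to vehicle control.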
# [17] = at 5.0 µM (retest, dose inferred, filed as 0.5)
# [18] = at 50.0 µM (retest, dose inferred, filed as 5.0)
smiles,measurement,setting,value
Cc1ccc2c(c1)C1(C)c3cc(C)ccc3SP1S2 (stereo unspecified),growth inhibition,[1]; at 1.2 µM,20%
same,growth inhibition,[1]; at 3.7 µM,22%
same,growth inhibition,[1]; at 11.0 µM,20%
same,growth inhibition,[1]; at 33.0 µM,51%
same,growth inhibition,[1]; at 100.0 µM,55%
same,growth inhibition,[2]; at 1.2 µM,19%
same,growth inhibition,[2]; at 3.7 µM,9%
same,growth inhibition,[2]; at 11.0 µM,25%
same,growth inhibition,[2]; at 33.0 µM,26%
same,growth inhibition,[2]; at 100.0 µM,36%
same,growth inhibition,[3]; at 1.2 µM,4%
same,growth inhibition,[3]; at 3.7 µM,7%
same,growth inhibition,[3]; at 11.0 µM,17%
same,growth inhibition,[3]; at 33.0 µM,47%
same,growth inhibition,[3]; at 100.0 µM,50%
same,growth inhibition,[4]; at 1.2 µM,10%
same,growth inhibition,[4]; at 3.7 µM,3%
same,growth inhibition,[4]; at 11.0 µM,9%
same,growth inhibition,[4]; at 33.0 µM,37%
same,growth inhibition,[4]; at 100.0 µM,43%
same,growth inhibition,[5]; at 1.2 µM,17%
same,growth inhibition,[5]; at 3.7 µM,11%
same,growth inhibition,[5]; [17],-4%
same,growth inhibition,[5]; at 11.0 µM,18%
same,growth inhibition,[5]; at 33.0 µM,39%
same,growth inhibition,[5]; [18],51%
same,growth inhibition,[5]; at 50.0 µM,71.7% (active)
same,growth inhibition,[5]; at 100.0 µM,54%
same,growth inhibition,[6]; at 1.2 µM,11%
same,growth inhibition,[6]; at 3.7 µM,21%
same,growth inhibition,[6]; [17],-12%
same,growth inhibition,[6]; at 11.0 µM,18%
same,growth inhibition,[6]; at 33.0 µM,30%
same,growth inhibition,[6]; [18],17%
same,growth inhibition,[6]; at 50.0 µM,40.1%
same,growth inhibition,[6]; at 100.0 µM,30%
same,growth inhibition,[7]; at 1.2 µM,0%
same,growth inhibition,[7]; at 3.7 µM,-10%
same,growth inhibition,[7]; at 11.0 µM,-23%
same,growth inhibition,[7]; at 33.0 µM,15%
same,growth inhibition,[7]; at 100.0 µM,29%
same,growth inhibition,[8]; [17],6%
same,growth inhibition,[8]; [18],54%
same,growth inhibition,[8]; at 50.0 µM,63%
same,growth inhibition,[9]; at 1.2 µM,15%
same,growth inhibition,[9]; at 3.7 µM,-13%
same,growth inhibition,[9]; at 11.0 µM,-14%
same,growth inhibition,[9]; at 33.0 µM,25%
same,growth inhibition,[9]; at 100.0 µM,4%
same,growth inhibition,[10]; [17],28%
same,growth inhibition,[10]; [18],71% (active)
same,growth inhibition,[10]; at 50.0 µM,52.9%
same,growth inhibition,[11]; at 1.2 µM,23%
same,growth inhibition,[11]; at 3.7 µM,18%
same,growth inhibition,[11]; [17],-3%
same,growth inhibition,[11]; at 11.0 µM,20%
same,growth inhibition,[11]; at 33.0 µM,22%
same,growth inhibition,[11]; [18],59%
same,growth inhibition,[11]; at 50.0 µM,42.8%
same,growth inhibition,[11]; at 100.0 µM,42%
same,growth inhibition,[12]; at 1.2 µM,13%
same,growth inhibition,[12]; at 3.7 µM,1%
same,growth inhibition,[12]; at 11.0 µM,18%
same,growth inhibition,[12]; at 33.0 µM,36%
same,growth inhibition,[12]; at 100.0 µM,50%
same,growth inhibition,[13]; at 1.2 µM,-5%
same,growth inhibition,[13]; at 3.7 µM,-22%
same,growth inhibition,[13]; at 11.0 µM,-3%
same,growth inhibition,[13]; at 33.0 µM,26%
same,growth inhibition,[13]; at 100.0 µM,39%
same,growth inhibition,[14]; at 1.2 µM,6%
same,growth inhibition,[14]; at 3.7 µM,4%
same,growth inhibition,[14]; at 11.0 µM,18%
same,growth inhibition,[14]; at 33.0 µM,46%
same,growth inhibition,[14]; at 100.0 µM,51%
same,growth inhibition,[15]; [17],4%
same,growth inhibition,[15]; [18],74% (active)
same,growth inhibition,[15]; at 50.0 µM,46.9%
same,growth inhibition,[16]; at 1.2 µM,8%
same,growth inhibition,[16]; at 3.7 µM,-3%
same,growth inhibition,[16]; at 11.0 µM,7%
same,growth inhibition,[16]; at 33.0 µM,27%
same,growth inhibition,[16]; at 100.0 µM,52%
CCOP(=S)(S)OCC.[Pd],growth inhibition,[1]; at 1.2 µM,5%
same,growth inhibition,[1]; at 3.7 µM,45%
same,growth inhibition,[1]; at 11.0 µM,75% (active)
same,growth inhibition,[1]; at 33.0 µM,82% (active)
same,growth inhibition,[1]; at 100.0 µM,80% (active)
same,growth inhibition,[2]; at 1.2 µM,2%
same,growth inhibition,[2]; at 3.7 µM,55%
same,growth inhibition,[2]; at 11.0 µM,93% (active)
same,growth inhibition,[2]; at 33.0 µM,89% (active)
same,growth inhibition,[2]; at 100.0 µM,83% (active)
same,growth inhibition,[3]; at 1.2 µM,0%
same,growth inhibition,[3]; at 3.7 µM,11%
same,growth inhibition,[3]; at 11.0 µM,24%
same,growth inhibition,[3]; at 33.0 µM,20%
same,growth inhibition,[3]; at 100.0 µM,8%
same,growth inhibition,[4]; at 1.2 µM,-2%
same,growth inhibition,[4]; at 3.7 µM,17%
same,growth inhibition,[4]; at 11.0 µM,68%
same,growth inhibition,[4]; at 33.0 µM,82% (active)
same,growth inhibition,[4]; at 100.0 µM,82% (active)
same,growth inhibition,[5]; at 1.2 µM,12%
same,growth inhibition,[5]; at 3.7 µM,57%
same,growth inhibition,[5]; [17],67%
same,growth inhibition,[5]; at 11.0 µM,95% (active)
same,growth inhibition,[5]; at 33.0 µM,91% (active)
same,growth inhibition,[5]; [18],32%
same,growth inhibition,[5]; at 50.0 µM,79.4% (active)
same,growth inhibition,[5]; at 100.0 µM,92% (active)
same,growth inhibition,[6]; at 1.2 µM,10%
same,growth inhibition,[6]; at 3.7 µM,67%
same,growth inhibition,[6]; [17],80% (active)
same,growth inhibition,[6]; at 11.0 µM,95% (active)
same,growth inhibition,[6]; at 33.0 µM,87% (active)
same,growth inhibition,[6]; [18],51%
same,growth inhibition,[6]; at 50.0 µM,67.9%
same,growth inhibition,[6]; at 100.0 µM,85% (active)
same,growth inhibition,[7]; at 1.2 µM,0%
same,growth inhibition,[7]; at 3.7 µM,17%
same,growth inhibition,[7]; at 11.0 µM,60%
same,growth inhibition,[7]; at 33.0 µM,75% (active)
same,growth inhibition,[7]; at 100.0 µM,75% (active)
same,growth inhibition,[8]; [17],57%
same,growth inhibition,[8]; [18],36%
same,growth inhibition,[8]; at 50.0 µM,76.1% (active)
same,growth inhibition,[9]; at 1.2 µM,-3%
same,growth inhibition,[9]; at 3.7 µM,20%
same,growth inhibition,[9]; at 11.0 µM,59%
same,growth inhibition,[9]; at 33.0 µM,76% (active)
same,growth inhibition,[9]; at 100.0 µM,77% (active)
same,growth inhibition,[10]; [17],23%
same,growth inhibition,[10]; [18],9%
same,growth inhibition,[10]; at 50.0 µM,76.5% (active)
same,growth inhibition,[11]; at 1.2 µM,6%
same,growth inhibition,[11]; at 3.7 µM,63%
same,growth inhibition,[11]; [17],84% (active)
same,growth inhibition,[11]; at 11.0 µM,94% (active)
same,growth inhibition,[11]; at 33.0 µM,90% (active)
same,growth inhibition,[11]; [18],86% (active)
same,growth inhibition,[11]; at 50.0 µM,80.9% (active)
same,growth inhibition,[11]; at 100.0 µM,83% (active)
same,growth inhibition,[12]; at 1.2 µM,-2%
same,growth inhibition,[12]; at 3.7 µM,59%
same,growth inhibition,[12]; at 11.0 µM,95% (active)
same,growth inhibition,[12]; at 33.0 µM,91% (active)
same,growth inhibition,[12]; at 100.0 µM,85% (active)
same,growth inhibition,[13]; at 1.2 µM,4%
same,growth inhibition,[13]; at 3.7 µM,56%
same,growth inhibition,[13]; at 11.0 µM,94% (active)
same,growth inhibition,[13]; at 33.0 µM,88% (active)
same,growth inhibition,[13]; at 100.0 µM,84% (active)
same,growth inhibition,[14]; at 1.2 µM,13%
same,growth inhibition,[14]; at 3.7 µM,77% (active)
same,growth inhibition,[14]; at 11.0 µM,95% (active)
same,growth inhibition,[14]; at 33.0 µM,93% (active)
same,growth inhibition,[14]; at 100.0 µM,88% (active)
same,growth inhibition,[15]; [17],83% (active)
same,growth inhibition,[15]; [18],56%
same,growth inhibition,[15]; at 50.0 µM,79.5% (active)
same,growth inhibition,[16]; at 1.2 µM,15%
same,growth inhibition,[16]; at 3.7 µM,86% (active)
same,growth inhibition,[16]; at 11.0 µM,98% (active)
same,growth inhibition,[16]; at 33.0 µM,96% (active)
same,growth inhibition,[16]; at 100.0 µM,93% (active)
